Source: PubChem
The entries come from a sample that favours hits as a whole.
Tg IFNy HTS: inhibitors of Toxoplasma gondii growth with IFN-gamma; Toxoplasma gondii growth in IFN-gamma-treated host cells; active compounds read low; activity change, negative = inhibition, % (concentration not given with the values); hit rate 3.8% among 69,000; in the data active means activity change below about -70%, passing the limit was not always enough;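 further: host cells are HeLa cells infected with Toxoplasma gondii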
Active calls of the source: *.

SMILES	Tg IFNy HTS
O=C(CCc1ccccc1)N1CCC2(CC1)Nc1cc(F)ccc1-n1cccc12	45
Cc1c(C(=O)N2CCC(O)(Cn3ccnc3C)CC2)oc2c1C(=O)CC(C)(C)C2	127
C1=C/COCc2cc(ccc2OCCN2CCCC2)Nc2nccc(n2)-c2cccc(c2)COC/1	-85*
CCCc1c(-c2ccccc2)nc2[nH]c3ccccc3n2c1=O	171
Cc1ccc(OC(=O)c2c(-c3ccccc3)nnc3ccccc23)cc1	-106*
Clc1ccc(OCc2nc(-c3ccc4c(c3)OCCO4)cs2)cc1	1
Cn1c(=O)n(C)c2cc(C(=O)N3CCC(c4ccncc4)CC3)ccc21	-9
COc1ccc(C)cc1NC(=O)CNC(=O)c1coc2c1C(=O)CCC2	-4
CCc1cccc(NC(=O)CN2C(=O)CCc3cc(S(=O)(=O)N4CCC(C)CC4)ccc32)c1	-127*
O=C(Cn1ncc2c(N3CCCC3)ncnc21)NCc1ccc(F)cc1	-61
c1cc(-n2ccnc2)cc(-n2cnnc2)c1	35
Cc1ccc2[nH]c(C(=O)NCc3cccnc3)c(NC(=O)c3ccc(Cl)cc3)c2c1	-16
O=C(Cn1nc(-c2ccccc2)nc1-c1ccccc1)N1CCCc2ccccc21	-20
COc1ccc(S(=O)(=O)N2CCc3nc(-c4ccc(C)cc4)sc3C2)cc1OC	16
CCOC(=O)Nc1nnc(CCc2ccccc2)s1	0
CCn1c(CC2CCN(c3ccnc4ccccc34)CC2)nn(C)c1=O	-3
CC(C)CC(=O)Nc1ccc(S(=O)(=O)N2CCC3(CC2)Nc2cc(F)ccc2-n2cccc23)cc1	-77*
C[C@H](CO)N1C[C@H](C)[C@@H](CN(C)C(=O)Nc2ccc(C(F)(F)F)cc2)OCCCC[C@H](C)Oc2ccc(NS(=O)(=O)c3cn(C)cn3)cc2C1=O	143
Cc1cc(F)ccc1NC(=O)CNS(=O)(=O)NCc1ccccc1	-4
Cc1ccc(CN2CCCC3(COCCN(c4cnccn4)C3)C2)s1 (stereo not given)	-94*
CNC(=O)c1ccc(-c2ccnc3c2ccn3C)o1	61
Cc1c(-c2ccccc2)sc(N)c1C#N	-12
COCCNC(=O)C[C@H]1COC[C@H]2CN(Cc3nccs3)C[C@@H]12	-3
COc1cccc(COC2CN(CCc3ccccc3)C(=O)CN(C(=O)c3cccnc3)C2)c1 (stereo not given)	8
COc1ccccc1-n1cnnc1Cc1ccncc1	-7
SMILES	Tg IFNy HTS
Cc1nccn1-c1ccccc1CNC(=O)c1cc(C(C)C)nn1C	-2
c1coc(CN2C[C@@H](OCCCn3cccn3)[C@@H]3OCCC[C@@H]32)c1	-30
CSc1cccc(NC(=O)Cn2c(=O)ccc3cc(S(=O)(=O)N4CCC(C)CC4)ccc32)c1	-65
Cc1ccc(Nc2nc(-c3nnc(-c4ccc(F)cc4)o3)nc3ccccc23)cc1	3
COc1ccc(-c2nc(Cn3ccn4nc(-c5ccc(OC)c(OC)c5)cc4c3=O)c(C)o2)cc1	-35
O=C(c1ccc2c3c(cccc13)CC2)C1CCCN(C(=O)/C=C/c2cnc[nH]2)C1 (stereo not given)	-18
Cc1cc(C)n(CCCN(C)S(=O)(=O)N2CCC(C)CC2)n1	-1
FC(F)(F)c1cccc(NC(=S)Nc2cccc(C(F)(F)F)c2)c1	19
Cc1nc2nnc3ccc(C(=O)N(C)C)cc3c2n1-c1ccccc1	-3
CCCCN(CC)C(=O)c1cc2cccnc2n(Cc2ccc(F)cc2)c1=O	-24
CCOc1ccc(CNC(=O)Cn2ncc3c(N4CCCCCC4)ncnc32)cc1OCC	76
COc1ccc(S(=O)(=O)Nc2ccc3c(c2)CCC(=O)N3CC(C)C)cc1	30
Cc1nc2c(Cl)cc(Cl)cc2c2nc(N)nn12	-92*
Cc1nc(C)c(C(=O)N2CC(C(=O)N3CCCCCC3)C2)o1	-5
COCC(=O)N1CCC2(C1)c1ccccc1S(=O)(=O)N2CC1CC1 (stereo not given)	6
FC(F)(F)c1cc(-c2ccc(-c3ccn[nH]3)o2)cc(C(F)(F)F)c1	-106*
O=C(c1ccco1)N1CCc2c([nH]c3ccccc23)C1c1ccc(Cl)cc1 (stereo not given)	-88*
CCOc1ccc(-c2nc(Cc3noc(-c4ccc(C#N)cc4)n3)c(C)o2)cc1	18
NC(=O)Nc1cc(-c2cccc(F)c2)sc1C(=O)N[C@H]1CCCNC1	-84*
CC(C)n1c(C(=O)N2CCOCC2)nc2c1CCN(C(=O)c1ccccc1)C2	98
O=C(NC(=S)SCc1ccccc1)c1ccc(C(F)(F)F)cc1	-10
COCc1ccc(C(=O)NC2CCCc3c2cnn3C)o1 (stereo not given)	-10
CN1CCOCC2(CCCN(C(=O)Cc3cccs3)C2)C1 (stereo not given)	-3
O=C(OCc1ccc2c(c1)OCO2)c1ccc(S(=O)(=O)N2CCOCC2)cc1	-28
C[C@@H]1CCCCO[C@H](CN(C)S(=O)(=O)c2ccccc2)[C@H](C)CN([C@@H](C)CO)C(=O)c2cc(NC(=O)Nc3ccc4c(c3)OCO4)ccc2O1	251
SMILES	Tg IFNy HTS
Cn1cc(N2CC3(COCCN(C(=O)C4(C#N)CC4)C3)OCC2=O)cn1 (stereo not given)	2
COc1ccc(-c2nc(C)c(CCNC(=O)C(=O)Nc3c(C)cccc3C)s2)cc1OC	-15
C=CCN(C(=O)c1cc(-c2ccc(C)s2)[nH]n1)C1CCS(=O)(=O)C1 (stereo not given)	-6
CCOC(=O)C1CCN(C(=O)c2sc(-c3cn(C(C)C)c4ncccc34)nc2C)CC1	-51
Cc1cc(C)c(S(=O)(=O)N2CCc3nc(-c4ccccc4)sc3C2)cc1C	-89*
COCC(=O)Nc1ccc(-c2nc(Cn3nc(C)c(C)c3C)c(C)o2)cc1	60
C[C@@H]1CN([C@@H](C)CO)C(=O)c2cccc(NS(C)(=O)=O)c2O[C@H]1CN(C)Cc1ccc(-c2ccccc2)cc1	-23
CCC(=O)c1c(OC)cc(OC)cc1C(=O)OC	108
CN(C)C(=O)N1CCc2c(nnn2C)C1COCc1cccnc1 (stereo not given)	0
Cc1ncsc1C(=O)N1C[C@H]2OC(=O)N(CCCN3CCOCC3)[C@H]2C1	-47
CCCCNC(=O)CCC1N=C2c3ccccc3N=C(SCc3cccc(Cl)c3)N2C1=O (stereo not given)	-1
Cc1ccc(C)c(NC(=O)c2nc(Nc3ccccc3)c3ccccc3n2)c1	-61
CC(C)C[C@@H](C=O)NC(=O)[C@H](CC(C)C)NC(=O)[C@H](CC(C)C)NC(=O)OCc1ccccc1	-81*
Cn1cnc2c(-c3cccnc3)nc(C3CCN(C(=O)c4ccccn4)CC3)cc21	-11
Cc1cc(C2CCCN2Cc2cccc(C(=O)Nc3nccs3)c2)no1 (stereo not given)	4
CC(C)c1ccc(NC(=O)Cn2c(=O)ccc3cc(S(=O)(=O)N4CCCC4)ccc32)cc1	-78*
O=C(Cn1ncc2c(N3CCN(c4ccccn4)CC3)ncnc21)Nc1ccccc1Cl	97
C=CCN1C(=O)CCC12CCC(NCc1nccs1)CC2 (stereo not given)	168
CCOc1ccc(C(=O)NC2CCN(S(=O)(=O)c3ccccc3)CC2)cc1	-84*
Cc1ccc(-c2nc(CCNC(=O)C(=O)Nc3c(C)cccc3C)cs2)cc1	-50
c1c(CN2CCOC3(CCCC3)C2)nn2c1CNCCC2	5
CCOC(=O)Nc1ccc2c(c1)NC(=O)CC2c1cc(C(C)C)no1 (stereo not given)	-8
